Source: article PMC11006913
Substitutions are numbered along the chain they refer to.

Key:
Test in all cases: PBM; 200 nM protein, PBS
Details in all cases: dsDNA, one strand shown
NKX2-5 [1] = biological target: NKX2-5 (Homo sapiens, UniProt P52952 125-210, R139K)
NKX2-4 [2] = biological target: T1, NKX2-4 (Homo sapiens, UniProt Q9H2Z4 175-261, P217L)
T1 sequence: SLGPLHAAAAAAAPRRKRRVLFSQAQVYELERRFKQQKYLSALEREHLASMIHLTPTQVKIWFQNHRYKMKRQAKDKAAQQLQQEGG

NKX2-4 [3] = biological target: T2, NKX2-4 (Homo sapiens, UniProt Q9H2Z4 175-261, T231S)
T2 sequence: T1 sequence with L43P, T57S

NKX2-4 [4] = biological target: T3, NKX2-4 (Homo sapiens, UniProt Q9H2Z4 175-261)
T3 sequence: T1 sequence with L43P

NKX2-6 [5] = biological target: T4, NKX2-6 (Homo sapiens, UniProt A6NCS4 118-204, R150C)
T4 sequence: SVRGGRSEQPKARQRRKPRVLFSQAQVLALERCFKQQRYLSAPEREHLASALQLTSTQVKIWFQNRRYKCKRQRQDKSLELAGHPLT

NKX2-6 [6] = biological target: T5, NKX2-6 (Homo sapiens, UniProt A6NCS4 118-204)
T5 sequence: T4 sequence with C33R

NKX2-4 [7] = biological target: T6, NKX2-4 (Homo sapiens, UniProt Q9H2Z4 175-261, R246Q)
T6 sequence: T1 sequence with L43P, R72Q

NKX2-6 [8] = biological target: T7, NKX2-6 (Homo sapiens, UniProt A6NCS4 118-204, F151L)
T7 sequence: T4 sequence with C33R, F34L

NKX3-2 [9] = biological target: NKX3-2 (Homo sapiens, UniProt P78367 192-278, P234S)
Sequence of NKX3-2 (Homo sapiens, UniProt P78367 192-278, P234S) (P78367 192-278 P234S): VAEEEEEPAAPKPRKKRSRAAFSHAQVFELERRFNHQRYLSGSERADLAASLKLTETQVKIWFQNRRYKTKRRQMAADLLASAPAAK

NKX2-5 [10] = biological target: NKX2-5 (Homo sapiens, UniProt P52952 125-210)
Sequence of NKX2-5 (Homo sapiens, UniProt P52952 125-210) (P52952 125-210): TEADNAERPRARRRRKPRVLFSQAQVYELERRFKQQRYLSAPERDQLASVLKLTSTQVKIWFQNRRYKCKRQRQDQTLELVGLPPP

NKX3-2 [11] = biological target: NKX3-2 (Homo sapiens, UniProt P78367 192-278)
Sequence of NKX3-2 (Homo sapiens, UniProt P78367 192-278) (P78367 192-278): as the sequence (P78367 192-278 P234S) above, with S43P counted along it

HOXA2 [12] = biological target: HOXA2 (Homo sapiens, UniProt O43364 129-215, R185T)
Sequence of HOXA2 (Homo sapiens, UniProt O43364 129-215, R185T) (O43364 129-215 R185T): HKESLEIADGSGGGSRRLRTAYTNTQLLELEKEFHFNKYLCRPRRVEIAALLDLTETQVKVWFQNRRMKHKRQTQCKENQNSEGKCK

HOXA2 [13] = biological target: HOXA2 (Homo sapiens, UniProt O43364 129-215, R185K)
Sequence of HOXA2 (Homo sapiens, UniProt O43364 129-215, R185K) (O43364 129-215 R185K): as the sequence (O43364 129-215 R185T) above, with T57K counted along it

HOXA2 [14] = biological target: HOXA2 (Homo sapiens, UniProt O43364 129-215, Y150S)
Sequence of HOXA2 (Homo sapiens, UniProt O43364 129-215, Y150S) (O43364 129-215 Y150S): as the sequence (O43364 129-215 R185T) above, with Y22S, T57R counted along it

HOXA2 [15] = biological target: HOXA2 (Homo sapiens, UniProt O43364 129-215)
Sequence of HOXA2 (Homo sapiens, UniProt O43364 129-215) (O43364 129-215): as the sequence (O43364 129-215 R185T) above, with T57R counted along it

Sequence of NKX2-5 (Homo sapiens, UniProt P52952 125-210, R139K) (P52952 125-210 R139K): as the sequence (P52952 125-210) above, with R15K counted along it

AAGTGGCT was tested, and the binding signal (NKX2-5 [1]) was 12.5 upbm affinity estimate (log intensity, higher = more binding, comparable within an allelic series), the binding signal (NKX2-4 [2]) was 12.5 upbm affinity estimate (log intensity, higher = more binding, comparable within an allelic series) and the binding signal (NKX2-4 [3]) was 12.9 upbm affinity estimate (log intensity, higher = more binding, comparable within an allelic series). The binding signal (NKX2-4 [4]) was 12.4 upbm affinity estimate (log intensity, higher = more binding, comparable within an allelic series), the binding signal (NKX2-6 [5]) was 11.8 upbm affinity estimate (log intensity, higher = more binding, comparable within an allelic series) and the binding signal (NKX2-6 [6]) was 13.4 upbm affinity estimate (log intensity, higher = more binding, comparable within an allelic series). The binding signal (NKX2-4 [7]) was 13 upbm affinity estimate (log intensity, higher = more binding, comparable within an allelic series), the binding signal (NKX2-6 [8]) was 10.6 upbm affinity estimate (log intensity, higher = more binding, comparable within an allelic series) and the binding signal (NKX3-2 [9]) was 12.8 upbm affinity estimate (log intensity, higher = more binding, comparable within an allelic series). The binding signal (NKX2-5 [10]) was 12.4 upbm affinity estimate (log intensity, higher = more binding, comparable within an allelic series) and the binding signal (NKX3-2 [11]) was 12.9 upbm affinity estimate (log intensity, higher = more binding, comparable within an allelic series).

CCAGGCCG was tested, and the binding signal (NKX2-5 [1]) was 8.83 upbm affinity estimate (log intensity, higher = more binding, comparable within an allelic series), the binding signal (NKX2-4 [2]) was 9.57 upbm affinity estimate (log intensity, higher = more binding, comparable within an allelic series) and the binding signal (NKX2-4 [3]) was 9.57 upbm affinity estimate (log intensity, higher = more binding, comparable within an allelic series). The binding signal (NKX2-4 [4]) was 9.56 upbm affinity estimate (log intensity, higher = more binding, comparable within an allelic series), the binding signal (HOXA2 [12]) was 7.21 upbm affinity estimate (log intensity, higher = more binding, comparable within an allelic series) and the binding signal (HOXA2 [13]) was 10.2 upbm affinity estimate (log intensity, higher = more binding, comparable within an allelic series). For the same sequence, the binding signal (NKX2-4 [7]) was 9.57 upbm affinity estimate (log intensity, higher = more binding, comparable within an allelic series), the binding signal (HOXA2 [14]) was 10.3 upbm affinity estimate (log intensity, higher = more binding, comparable within an allelic series) and the binding signal (HOXA2 [15]) was 7.17 upbm affinity estimate (log intensity, higher = more binding, comparable within an allelic series). For the same sequence, the binding signal (NKX2-5 [10]) was 8.78 upbm affinity estimate (log intensity, higher = more binding, comparable within an allelic series).

In the case of CTTCCGTC, the binding signal (NKX2-5 [1]) is reported as 8.85 upbm affinity estimate (log intensity, higher = more binding, comparable within an allelic series) and the binding signal (NKX2-5 [10]) is reported as 8.77 upbm affinity estimate (log intensity, higher = more binding, comparable within an allelic series).

For CGAACGCC, the binding signal (NKX2-5 [1]) was 8.62 upbm affinity estimate (log intensity, higher = more binding, comparable within an allelic series) and the binding signal (NKX2-5 [10]) was 8.69 upbm affinity estimate (log intensity, higher = more binding, comparable within an allelic series).

In the case of ATTACGTA, the binding signal (NKX2-5 [1]) is reported as 10.3 upbm affinity estimate (log intensity, higher = more binding, comparable within an allelic series) and the binding signal (NKX2-5 [10]) is reported as 10.3 upbm affinity estimate (log intensity, higher = more binding, comparable within an allelic series).

With ATAAGTAC the binding signal (NKX2-5 [1]) was 12.9 upbm affinity estimate (log intensity, higher = more binding, comparable within an allelic series), the binding signal (NKX2-4 [2]) was 12.6 upbm affinity estimate (log intensity, higher = more binding, comparable within an allelic series) and the binding signal (NKX2-4 [3]) was 13 upbm affinity estimate (log intensity, higher = more binding, comparable within an allelic series). The binding signal (NKX2-4 [4]) was 12.5 upbm affinity estimate (log intensity, higher = more binding, comparable within an allelic series), the binding signal (NKX2-6 [5]) was 12 upbm affinity estimate (log intensity, higher = more binding, comparable within an allelic series) and the binding signal (NKX2-6 [6]) was 13.6 upbm affinity estimate (log intensity, higher = more binding, comparable within an allelic series). The binding signal (NKX2-4 [7]) was 13.1 upbm affinity estimate (log intensity, higher = more binding, comparable within an allelic series), the binding signal (NKX2-6 [8]) was 10.9 upbm affinity estimate (log intensity, higher = more binding, comparable within an allelic series) and the binding signal (NKX3-2 [9]) was 12.5 upbm affinity estimate (log intensity, higher = more binding, comparable within an allelic series). For the same sequence, the binding signal (NKX2-5 [10]) was 12.7 upbm affinity estimate (log intensity, higher = more binding, comparable within an allelic series).

For GCCACTTA, the binding signal (NKX2-5 [1]) was 13.3 upbm affinity estimate (log intensity, higher = more binding, comparable within an allelic series), the binding signal (NKX2-4 [2]) was 12.7 upbm affinity estimate (log intensity, higher = more binding, comparable within an allelic series) and the binding signal (NKX2-4 [3]) was 13 upbm affinity estimate (log intensity, higher = more binding, comparable within an allelic series). For the same sequence, the binding signal (NKX2-4 [4]) was 12.5 upbm affinity estimate (log intensity, higher = more binding, comparable within an allelic series), the binding signal (NKX2-6 [5]) was 12.2 upbm affinity estimate (log intensity, higher = more binding, comparable within an allelic series) and the binding signal (NKX2-6 [6]) was 14 upbm affinity estimate (log intensity, higher = more binding, comparable within an allelic series). The binding signal (NKX2-4 [7]) was 13.2 upbm affinity estimate (log intensity, higher = more binding, comparable within an allelic series), the binding signal (NKX2-6 [8]) was 11.2 upbm affinity estimate (log intensity, higher = more binding, comparable within an allelic series) and the binding signal (NKX3-2 [9]) was 13.3 upbm affinity estimate (log intensity, higher = more binding, comparable within an allelic series). The binding signal (NKX2-5 [10]) was 13.1 upbm affinity estimate (log intensity, higher = more binding, comparable within an allelic series) and the binding signal (NKX3-2 [11]) was 13.4 upbm affinity estimate (log intensity, higher = more binding, comparable within an allelic series).

For ACCAGCTG, the binding signal (NKX2-5 [1]) was 8.74 upbm affinity estimate (log intensity, higher = more binding, comparable within an allelic series) and the binding signal (NKX2-5 [10]) was 9.02 upbm affinity estimate (log intensity, higher = more binding, comparable within an allelic series).

In the case of CGGTCCAA, the binding signal (NKX2-5 [1]) is reported as 8.45 upbm affinity estimate (log intensity, higher = more binding, comparable within an allelic series) and the binding signal (NKX2-5 [10]) is reported as 8.42 upbm affinity estimate (log intensity, higher = more binding, comparable within an allelic series).
